Our source for the INHIBITION values is ChEMBL document CHEMBL4513216, “Probing the Open Global Health Chemical Diversity Library for Multistage-Active Starting Points for Next-Generation Antimalarials” (ACS Infect Dis, 2020).

The whole screen tested about 69,000 compounds, of which about 8,600 (12%) showed an effect of 50% or more. This is one part of a sample in which strong results are shown more often than they occur.

In this assay the test system is Plasmodium berghei. As to the kind of experiment: Screen against P. berghei liver stage (PbLuc), transformed with Luciferase, at 10uM. It counts as functional, HepG2. Particulars: tested at 10 uM.
As for `CCOCC1CN(S(=O)(=O)N(C)C)Cc2cnn(C)c21` (stereo not drawn), the INHIBITION was found to be 33.5%. The same measure for `CCCn1nccc1-c1cc(C2CCN(C(C)=O)CC2)ccn1`: 12.3%; for `Cc1[nH]ccc1C(=O)N1CCCN1C(=O)OC(C)(C)C`: 14.3%. The same measure for `N#Cc1cccc(C(=O)N2CC[C@H]3[C@H]2CCN3CC2CCOCC2)c1`: 34.6%. In the case of `CCOCC(=O)N1CCCn2c(CN3CCCCC3)nnc2C1`, the INHIBITION was -1.15%. The same measure for `Cc1nnsc1C(=O)NCc1cccnc1N(C)Cc1ccccc1`: 44.6%; for `O=C(Cn1cc(I)cn1)Nc1cccnc1`: 4.74%. As to `NC(=O)CNC(c1ccccc1)c1ccc(OC(F)F)cc1` (stereo not drawn), the INHIBITION came to -11.9%. The same measure for `Cc1cc(CN2CCN(Cc3ccc(C#N)cc3OC(F)F)CC2)no1`: 14.27%; for `O=C(CSCC1CC1)N1C[C@H]2CC[C@@H](C1)N(Cc1ccccn1)C2=O`: 17%. The same measure for `CC(=O)N(C)Cc1cccc(NC(=O)N(C)CCc2cccs2)c1`: -6.34%; for `O=C(CCN1CCCC1c1cccc2c1OCCO2)N1CCOCC1` (stereo not drawn): 57.7%. The same measure for `Cc1cccc(CN2C[C@@H]3COC[C@]3(COc3ccc(C#N)cn3)C2)n1`: 6.8%.

Take `Cc1n[nH]c(C)c1CCC(=O)N1CCC(O)(CN2CCOCC2)C1` (stereo not drawn): the INHIBITION was determined as 53.65%. The same measure for `CN(Cc1ccsc1)C(=O)CN1CCOC(Cn2cccn2)C1` (stereo not drawn): 33%; for `Cn1nnc(NCc2ccc(-c3ccc(Cl)cc3)o2)n1`: 49.7%.

Take `CCc1ccc(C(N)c2cccc(S(C)(=O)=O)c2)cc1` (stereo not drawn): the INHIBITION is recorded as 48.1%.

`O=C(CN1CCOC(Cn2cccn2)C1)Nc1nccs1` (stereo not drawn): the INHIBITION stood at 53.3%. The same measure for `CCOc1ccc2cc(C(=O)NCCNc3ccc(C)nn3)[nH]c2c1`: -21.9%. The same measure for `O=C(NCCN1CCOCC1)c1nc(-c2ccc3[nH]ccc3c2)no1`: -50.8%; for `CSCC(=O)Nc1cccc(Oc2ccccn2)c1`: -9.93%. The same measure for `CC(=O)N1[C@H](Cn2cncn2)C[C@@H]2CN(CC3CC3)CC[C@@H]21`: -1.83%; for `Cc1cc(CN2CCN(c3ccc4nncn4n3)C(C)C2)no1` (stereo not drawn): 59%. `Cc1cn2c(n1)CCC(NC(=O)CCC(F)(F)F)C2` (stereo not drawn): the INHIBITION stood at 54.9%.

In the case of `Cc1cc(=O)[nH]c(-n2nc(C)c(CCC(=O)NCc3ccco3)c2C)n1`, the INHIBITION worked out at 6.09%. The same measure for `CCCNC(=O)CCC(=O)N1CCC(c2noc3cc(F)ccc23)CC1`: 21.8%. As for `CC1c2ncc(CNC(=O)C3CC3)n2CCN1Cc1ccccn1` (stereo not drawn), the INHIBITION is -88.3%. For the compound `O=C(CCc1nc2cccnc2[nH]1)NCc1ccncc1`, the INHIBITION was determined as -0.532%. The same measure for `Cc1ccccc1CNC(=O)CNc1ccc(OC2CCOC2)cc1` (stereo not drawn): -6.97%; for `CN(C)CCn1c2c(ccc1=O)CC(NC(=O)NC1CCCC1)CC2` (stereo not drawn): 39.5%. The same measure for `Cc1noc(CCNC(=O)NCC(=O)NCc2ccccc2)n1`: -176%; for `c1cnc(NCc2nnn3c2CN(Cc2ccco2)CCC3)nc1`: -11.6%; for `CCc1[nH]c2c(CNc3cnccn3)cc(F)cc2c1C`: 56.3%. The same measure for `CCn1ccnc1CN1CCC(CNC(=O)c2ccc(C)nc2)C1` (stereo not drawn): 26.8%. Turning to `Cc1noc(C)c1CNC(C(=O)N1CCOCC1)C(C)C` (stereo not drawn), the INHIBITION is on record as 22.2%. The same measure for `Cc1nc(COC[C@@H]2CC[C@H]3[C@H](CCN3c3ccccn3)O2)cs1`: -106%; for `COCC(=O)N1CCc2nc(C(=O)N(C)C)sc2CC1`: -6.46%. The same measure for `O=C(c1ccccc1-n1cccn1)N1CCC(Nc2cccnn2)CC1`: -92.9%; for `Cn1ccc(CN2CCCC23CCNCC3)n1`: -12.1%.

On to `CCCc1cc(CNC(=O)C2CCOc3ccccc3C2)on1` (stereo not drawn), for which the INHIBITION amounted to 26.8%. On to `O=C1CC2(CCN(Cc3ccoc3)C2)CN1c1cncnc1` (stereo not drawn), for which the INHIBITION is 43.9%. Take `CC(=O)N[C@@H]1CN(c2nc(C(N)=O)cs2)C[C@H]1c1ccc(C)o1`: the INHIBITION is listed as 35%. The same measure for `CC(C)N1CCC(CC(=O)N2CCC(C(O)c3nccn3C)CC2)CC1` (stereo not drawn): 46.7%; for `CCCN1CCC(CC(=O)N2CC(C)(C)[C@@](C)(O)C2)CC1`: 57.2%; for `CCN1CC2(CC1=O)CN(C(=O)NC(C)C)CCN(C(=O)C(C)C)C2` (stereo not drawn): 30.5%. The same measure for `CCN(CC)Cc1cc(C(=O)N2CCCC(CC)(C(=O)O)C2)c(C)o1` (stereo not drawn): 29.9%.

For `CC(C)NC(=O)Nc1ccc(CNCc2cccc(OC(F)F)c2)cc1`, the INHIBITION is given as 38.6%. The same measure for `c1cnc(Nc2cc(CCC3CCCNC3)ccn2)cn1` (stereo not drawn): -26.2%. With `CCOc1ccc(CN(C)C(=O)NC(C)c2nncn2C)cc1` (stereo not drawn), the INHIBITION stood at -6.75%. As for `CCCc1noc(CN2CCC(N(C)Cc3nnc(C4CC4)o3)C2)n1` (stereo not drawn), the INHIBITION is on record as -16%. The same measure for `CN(C)CCNC(=O)C1Cc2nc(-c3ccsc3)sc2N1CC1CC1` (stereo not drawn): -16.2%; for `NC(=O)c1ccnc(N2CCN(Cc3ccc(F)cc3Cl)CC2)c1`: 83.2%. In the case of `O=C(c1cnc[nH]1)N1CCC(Oc2cccnc2)CC1`, the INHIBITION was found to be 55.9%. The same measure for `Cc1cnc(CNC(=O)N(Cc2ccccc2)CC(C)(C)O)s1`: 15.7%. The same measure for `Cc1ccc(C2CCCN2S(=O)(=O)N(C)Cc2cnccn2)o1` (stereo not drawn): 37.9%; for `COCC(=O)N1CCC(Nc2ccnc3ccc(Cl)cc23)CC1`: -56.3%.

Regarding `Cc1ccc(CN2CCN(C(=O)c3ccccc3O)C(C)C2=O)cc1` (stereo not drawn), the INHIBITION was 37.6%. The same measure for `CCN1CCC(CC(=O)N2CCc3sc(C(=O)N(C)C)cc3C2)CC1`: 64%; for `CC(C)N(CC(N)=O)C(=O)c1cc(F)ccc1N1CCN(C)CC1`: 1.74%; for `COCC(C)NC(=O)c1cc(C)n(-c2cccc(OC)c2)c1C` (stereo not drawn): 35.9%. The same measure for `CN1CCCCC[C@@H]2[C@@H]1[C@H](c1ccccc1)CN2C(=O)c1cccnc1`: 47.2%. The same measure for `CCn1ncc(CN2C[C@@H]3CCCN3C[C@H]2CCSC)c1C`: 2.71%; for `O=C(c1cccc(NCc2cccc(F)c2)c1)N1CCC(O)CC1`: -39.4%; for `Cc1ccccc1-c1cncc(C2CCN(C3CCOCC3)CC2)n1`: 64.1%.

On to `CCc1cnc(N2CCC3(CC(=O)N(Cc4csc(C)n4)C3)C2)nc1` (stereo not drawn), for which the INHIBITION worked out at 34.4%. The same measure for `OC1(Cn2ccc3ncccc32)CCN(Cc2cccnc2)CC1`: 35.2%.

Regarding `CCC1CC(=O)NCc2nc3sc(C)cn3c21` (stereo not drawn), the INHIBITION was determined as 53.3%. The same measure for `c1ccc(CNC2CCc3ncnn3C2)nc1` (stereo not drawn): -0.847%; for `CCCn1ccnc1-c1nccn1CCn1cnnc1`: 50.5%; for `Cc1cc(C)n(CC2CCCCN2C(=O)c2ccc3[nH]nnc3c2)n1` (stereo not drawn): 20.9%. On to `CN(CCNC(=O)c1cnc(-c2ccncc2)nc1)S(C)(=O)=O`, for which the INHIBITION was 25.1%. The same measure for `CC(c1cccnc1)N1CCN(CCO)CC1` (stereo not drawn): 60%. The same measure for `CCN1CCn2c(C)cnc2C12CCN(C(=O)COC)CC2`: -6.05%.
